Data as given in PubChem BioAssay (NCI).
The panel holds about 79,000 compounds, 15% with a hit somewhere; the sample as a whole holds those more often. Rule as the data show it: active = growth inhibition above about 70%; inactive = the rest.

Experiments:
[1] = NCI Yeast Anticancer Drug Screen. Data for the rad50 strain (AID 155);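 also: 0% = growth of vehicle-only cultures of the same strain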; conditions: S. cerevisiae rad50 strain growth inhibition; at 50.0 µM; hits give high values
Procedure, shortened: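 Growth of the mutant yeast was measured after compound exposure and referenced to vehicle-treated cultures.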

[2] = NCI Yeast Anticancer Drug Screen. Data for the mec2-1 strain (AID 157); conditions: S. cerevisiae mec2-1 strain, at 50.0 µM, hits give high values
Procedure, shortened: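 Vehicle-treated cultures served as reference for growth inhibition of compound-exposed mec2-1 yeast.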

[3] = NCI Yeast Anticancer Drug Screen. Data for the sgs1 mgt1 strain (AID 161);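 also: 0% = growth of cultures given vehicle only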; conditions: S. cerevisiae sgs1 mgt1 strain, at 50.0 µM, hits give high values
Procedure, shortened: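 Mutant yeast exposed to compound; growth scored against vehicle-only wells.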

[4] = NCI Yeast Anticancer Drug Screen. Data for the cln2 rad14 strain (AID 165);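 also: 0% = growth equal to vehicle treated cultures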; conditions: S. cerevisiae cln2 rad14 strain, at 50.0 µM, hits give high values
Procedure, shortened: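 Each compound was tested on cln2 rad14 yeast. Inhibition of growth was calculated against vehicle-exposed controls.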

[5] = NCI Yeast Anticancer Drug Screen. Data for the bub3 strain (AID 167); conditions: S. cerevisiae bub3 mutant strain, at 50.0 µM, hits give high values
Procedure, shortened: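 Whole-cell yeast assay. The mutant strain was incubated with compounds, and growth inhibition was determined by comparison with vehicle-treated cells.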

[6] = NCI Yeast Anticancer Drug Screen. Data for the mlh1 rad18 strain (AID 175); conditions: S. cerevisiae mlh1 rad18 strain growth inhibition; at 50.0 µM; hits give high values
Procedure, shortened: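 Vehicle-treated cultures served as the reference for growth inhibition in a yeast strain carrying DNA damage repair alterations exposed to each compound.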

Measured: growth inhibition

NCCC(=O)O
inactive: [1] 5.95% | [2] 14.9% | [3] -8.25% | [4] 12.1% | [5] -13.8% | [6] 16.9%

NC(=O)CC(N)C(N)=O (stereo unspecified)
inactive: [1] -8.25% | [2] -33.1% | [3] -47.8% | [4] 13.2% | [5] -18.3% | [6] -3.25%

COc1ccc(/C=C2\C(=O)N(C(=O)Cc3ccccc3)N=C2C)cc1OC
inactive: [1] -20.3% | [2] -20.2% | [3] -59.1% | [4] -16.8% | [5] -12.4% | [6] -42.6%

COC1=CCC=C(C(C)(C)C)C1
inactive: [1] -45.8% | [2] -22.6% | [3] -10.5% | [4] -32.1% | [5] -12.2% | [6] 21.7%

NNC(=O)CCCCCCO
inactive: [1] 5.3% | [2] 16.3% | [3] 10.1% | [4] 27.6% | [5] 18.3% | [6] 7.45%

O=C(N=C1SCCN1C(=O)C(C(F)(F)F)C(F)(F)F)C(C(F)(F)F)C(F)(F)F
inactive: [1] -20.6% | [2] -3.5% | [3] 4.95% | [4] 28.4% | [5] 2.3% | [6] -36.9%

COc1ccc(N2C(=O)C3c4[nH]c5ccccc5c4C4CC(C)(C)CC(C)(C)C4C3C2=O)cc1 (stereo unspecified)
inactive: [1] 35.9% | [2] 10.7% | [3] 13.3% | [4] -13.1% | [5] 33.1% | [6] 8.65%

CCCCC1(O)C(=O)N(c2ccccc2)N(c2ccccc2)C1=O
inactive: [1] 17.2% | [2] 11.1% | [3] 7.45% | [4] 13.1% | [5] 22.4% | [6] 4.2%

c1ccc2c(c1)CC1c3ccccc3CC21 (stereo unspecified)
inactive: [1] -1.2% | [2] -7% | [3] -1.95% | [4] -28.4% | [5] 0.75% | [6] -2.35%

CC1CCCCN1C(CC(=O)c1ccccc1)C(=O)c1ccccc1 (stereo unspecified)
inactive: [1] 21.4% | [2] 24.1% | [3] 8.55% | [4] 17.1% | [5] 18.4% | [6] 38.7%

CCC1CN2CCc3cc(OC)c(OC)cc3C2CC1C#N (stereo unspecified)
inactive: [1] 15.4% | [2] 9.2% | [3] 23.8% | [4] 21.1% | [5] 12.1% | [6] 23.1%

CCOC(=O)C1(C)CCC(C(C(=O)O)C(=O)O)CC1=O (stereo unspecified)
inactive: [1] -10.5% | [2] 9.95% | [3] 13.7% | [4] 20.2% | [5] 21.4% | [6] -12.5%

COc1cc(C)c(C(=O)c2ccccc2NS(=O)(=O)c2ccc(C)cc2)cc1OC
inactive: [1] 7.6% | [2] -0.7% | [3] -1.5% | [4] 22.6% | [5] -2.95% | [6] 9.1%

CN(C)CC1CCCCCC(Br)C1O (stereo unspecified)
inactive: [1] -5% | [2] 14.6% | [3] -1.15% | [4] -24.8% | [5] -10.7% | [6] 21.7%

COC1CCC(OC)(C(=O)NN)O1 (stereo unspecified)
inactive: [1] -22.9% | [2] -53.1% | [3] -9.45% | [4] 4.3% | [5] -57.2% | [6] -0.6%

COc1cc(OC)c(C(=O)/C=C/c2ccccc2)c(O)c1OC
inactive: [1] 24.8% | [2] -7.8% | [3] 20.9% | [4] -45.2% | [5] -15.1% | [6] 30.6%

COc1cc2oc(-c3ccc(O)cc3)c(OC3OC(C)C(O)C(O)C3O)c(=O)c2c(O)c1OC (stereo unspecified)
inactive: [1] 0.45% | [2] -13.8% | [3] -15.6% | [4] 9.4% | [5] -7.95% | [6] -74.6%

O=C1OC(c2ccccc2)(c2ccccc2)CC1c1ccccc1 (stereo unspecified)
inactive: [1] 9.05% | [2] 7.5% | [3] 12.8% | [4] -44% | [5] -4.25% | [6] 20.7%

CCOc1ccc([N+](=O)[O-])cc1
inactive: [1] -28.8% | [2] 3.9% | [3] -2.65% | [4] -40.2% | [5] -3.5% | [6] -31.9%

CC(C)CCCC(C)C1CCC2C3CC(=O)C4C=CCCC4(C)C3CCC12C (stereo unspecified)
inactive: [1] 39.1% | [2] 19.5% | [3] 27.6% | [4] 24% | [5] 2.65% | [6] 34%

O=C1c2ccccc2SC[C@@H]2CCCN12
inactive: [1] 22.9% | [2] -7.75% | [3] -3.6% | [4] 9.35% | [5] 3.35% | [6] 2.35%

CC(O)C(C)(C)[N+](=O)[O-] (stereo unspecified)
inactive: [1] 0.45% | [2] -1.55% | [3] -7% | [4] -4.25% | [5] 2.8% | [6] 1.75%

COC(=O)C1C2OC(C(Br)C2Br)C1C(=O)O (stereo unspecified)
inactive: [1] -6.2% | [2] 2.2% | [3] 7.1% | [4] 2.2% | [5] 9.95% | [6] 3.8%

c1cnc2c3ccncc3c3nc(-c4ccncc4)[nH]c3c2c1
inactive: [1] -10.2% | [2] -12.8% | [3] -11.3% | [4] -34.8% | [5] -17.3% | [6] -17.2%

COc1ccccc1P(=O)(CCP(=O)(c1ccccc1)c1ccccc1OC)c1ccccc1 (stereo unspecified)
inactive: [1] 2.15% | [2] 15.5% | [3] 13.3% | [4] 13.5% | [5] -1.75% | [6] 9.5%

CCOC(=O)c1ccc(C=O)cc1
inactive: [1] 15.5% | [2] -5.75% | [3] -4.95% | [4] 6.25% | [5] -5.8% | [6] -11.5%

Cc1c(C)c(C)c(CN2CC(=O)c3ccccc3C2=O)c(C)c1C
inactive: [1] 18% | [2] 13.7% | [3] 4% | [4] 14.1% | [5] 10.6% | [6] 15.5%

CCOC(=O)C(=O)SCC(NC(=O)OCc1ccccc1)C(=O)O (stereo unspecified)
inactive: [1] -12.9% | [2] -4.95% | [3] 11.7% | [4] -1.95% | [5] 7.75% | [6] -12.2%

CCOc1c/c(=N\N=C(/C)c2ccc(Cl)cc2)n(C)c(=O)n1C
inactive: [1] -13.8% | [2] -8.5% | [3] -10.5% | [4] -35.2% | [5] -6.85% | [6] -12.7%

O=C(O)C1CCCCC1C(=O)Nc1cccc2ccccc12 (stereo unspecified)
inactive: [1] 6.65% | [2] -2.8% | [3] -4.3% | [4] -7.95% | [5] 24.4% | [6] -39.5%

CC1N=C(c2ccccc2)SC1C (stereo unspecified)
inactive: [1] -14.2% | [2] -18.4% | [3] -24.9% | [4] -49.4% | [5] -11% | [6] -38.3%

CN(/N=C/C=N/N(C)C1=NCCN1)C1=NCCN1
inactive: [1] 4.35% | [2] -5.75% | [3] 0.15% | [4] 8.05% | [5] 0.25% | [6] -9.65%

CCCCNC(=O)c1cc(S(=O)(=O)n2cc[nH]c2=O)c(SC)cc1Cl
inactive: [1] 4.1% | [2] 2.7% | [3] 15.8% | [4] -2.75% | [5] -5.05% | [6] 31.2%

N#Cc1ccccc1NC(=O)C(=O)C(C(=O)c1ccncc1)C1OC(=O)c2ccccc21 (stereo unspecified)
inactive: [1] -2.55% | [2] -17.1% | [3] -31.3% | [4] 10.1% | [5] -0.65% | [6] 5.3%

O=C(Nc1nc(C23CC4CC(CC(C4)C2)C3)cs1)c1c(O)c2ccccc2[nH]c1=O
inactive: [1] -29.2% | [2] -23.9% | [3] -8.75% | [4] 8.95% | [5] -6.45% | [6] -22.5%

CC(=O)Oc1cccc(C)c1
inactive: [1] -20.6% | [2] -4.75% | [3] -18.8% | [4] -28.4% | [5] -13.2% | [6] -5.65%

OC1C(O)C2CC1C1C2C2(Cl)CC1(Cl)C(Cl)=C2Cl (stereo unspecified)
inactive: [1] 7.6% | [2] -1.55% | [3] 1.5% | [4] -1.35% | [5] -6.1% | [6] 14.3%

COc1ccc(C(CN(C)C(C)C)OC(=O)C(c2ccccc2)c2ccccc2)cc1OC (stereo unspecified)
inactive: [1] -14.1% | [2] -6.85% | [3] -12.6% | [4] -8.25% | [5] 1.25% | [6] -17.5%

COc1cc(-c2ccc(Nc3ccccc3C(=O)O)c(OC)c2)ccc1Nc1ccccc1C(=O)O
inactive: [1] -4.45% | [2] 0.2% | [3] 1.05% | [4] 8.15% | [5] 3.8% | [6] -11.9%

CSC(C1c2ccccc2N(C)C2=NC(=O)N(C)C(=O)C21Cl)S(=O)(=O)c1ccc(C)cc1 (stereo unspecified)
inactive: [1] 50.2% | [2] 12.2% | [3] 27.4% | [4] 35.7% | [5] 45.4% | [6] 51.3%

CCN(CC)S(=O)(=O)c1ccc(S(C)(=O)=O)cc1
inactive: [1] -19.8% | [2] -10.9% | [3] -8.05% | [4] -60.1% | [5] 8.35% | [6] -14.2%
